The values below come from PubChem BioAssay (NCATS).

Values joined by “and” are separate entries in the source; they are usually repeats but may differ in a detail not shown here. Identical values can stand only once. Records with an inconclusive call do not appear. More than one record can exist for a structure, and the calls need not agree. Active and inactive are the calls of the source. Unless noted, calls follow the shape of the dose curve; as a rule, active = well fitted curve in the direction sought with a large enough effect; inconclusive = small, poorly fitted or top-dose-only effect, or another doubt; inactive = no such curve, though single readings can be large; an effect the other way counts as inactive or inconclusive.

Assay [1] addresses Transient receptor potential cation channel subfamily V member 1 (Homo sapiens) (UniProt Q8NER1). The assay is described as follows: HTS Assay for Compounds that Act as Enhancers of the Vanilloid Receptor 1 (AID 488979). Also: 0% is about no effect. In outline:
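TRPV1-expressing cells loaded with Fluo-8 calcium dye; compounds added and calcium influx read kinetically for 3 min (agonist phase), then capsaicin at EC20 added and read 2 min more for enhancement. Fluorescence ex 480/em 520 nm.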

Assay [2] has as its target Thyrotropin receptor (Homo sapiens) (UniProt P16473). The assay is described as follows: qHTS Assay for Antagonists of the Thyroid Stimulating Hormone Receptor (AID 488980). Also: series mostly up to about 58 µM; 0% is about no effect. In outline: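 TSHR-transfected HEK293 cells (2000/well) in HEPES-buffered HBSS with 70 uM RO 20-1724 were stimulated with 4 nM TSH (EC80, final) in the presence of compound. cAMP was measured by HTRF competition after lysis and 30 min at RT.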
Background: Quantitative high-throughput screening tests each substance at several concentrations.

Assay [3] deals with ATP-dependent 6-phosphofructokinase (Trypanosoma brucei brucei) (UniProt O15648). Put plainly: qHTS Assay to Find Inhibitors of T. brucei phosphofructokinase: hit validation (AID 492961).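 Also: luminescence reports ADP formed as PFK phosphorylates fructose-6-phosphate with ATP; series mostly up to about 51 µM; % is scaled to controls: 0 for no effect and ±100 for the full control effect.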 In outline:
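Reaction: 0.1 M triethanolamine pH 8.0, 5 mM MgCl2, F6P 0.5 mM, ATP 0.1 mM, PFK 1.25 nM, 45 min RT. Read-out: ADP-Glo luminescence. Analysis: concentration-response fits, classed by r2 and efficacy.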

The target of assay [4] is Thyrotropin-releasing hormone receptor (Homo sapiens) (UniProt P34981). The assay is described as follows: qHTS for Small Molecule Agonists and Allosteric Enhancers of Human TRH Receptor: Validation Screen for Agonists (AID 493127;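 active = calcium activation more than 3 SD above the typical response in the agonist read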;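 also: intracellular calcium rise by fluo-8 fluorescence before TRH EC20 addition; 0% is about no effect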). The following applies: TRH receptor agonist cell assay; at 2 µM; stronger effect = higher value. In outline:
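Read-out: intracellular calcium release measured kinetically by FDSS (fluo-8, ex 480/em 530 nm), 1 reading/s after a 10-cycle baseline. TRHR cells, 2000/well, cultured 18 h at 33.5C, dye-loaded at room temp. Compound-evoked positive calcium signal flags agonists.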

Assay [5] concerns the target Galactokinase (Homo sapiens) (UniProt P51570). Put plainly: qHTS Validation Assay for Inhibitors of Human Galactokinase (GALK) (AID 493189). Also: 0% is about no effect. In outline:
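GALK (5 nM) with 35 uM ATP and 100 uM galactose in HEPES pH 8.0 with MgCl2, NaCl, DTT and BSA. Reaction ran 1 h at room temperature. Residual ATP read by Kinase-Glo Plus luminescence.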

Assay [6] can be described thus: Validation screen for small molecules that induce DNA re-replication in SW480 colon adenocarcinoma cells (AID 504364). Also: 0% is about no effect. In outline:
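Read-out: total Hoechst intensity of nuclei by fluorescence scanning imager; hits raise the fraction of nuclei with elevated DNA content. Cells received compound for 48 hr at 37 C before a 40 min stain.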

In assay [7] the target is Ubiquitin carboxyl-terminal hydrolase 1 (Homo sapiens) (UniProt O94782). The assay is described as follows: Inhibitors of USP1/UAF1: Pilot qHTS (AID 504865). Also: nearly all actives have a fitted effect of over 35% in size. Also: potency is read from the fitted curve at half-maximal effect. In outline:
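USP1/UAF1 complex at 1 nM preincubated 15 min at room temperature with compound, then Ub-Rho substrate added at 150 nM final. Fluorescence (480/540 nm) read kinetically in 50 mM HEPES pH 7.8, 0.5 mM EDTA, 1 mM TCEP, 0.1 mg/ml BSA, 0.01% Tween-20.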

Assay [8] deals with D(1A) dopamine receptor (Homo sapiens) (UniProt P21728). The assay is described as follows: HTS Assay for Allosteric Agonists of the Human D1 Dopamine Receptor: Primary Screen for Agonists (AID 488981). Also: 0% is about no effect. In outline:
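Tetracycline-induced HEK293 T-REx cells force-coupled to calcium signalling were incubated overnight at 30 C and dye-loaded at room temperature. Calcium flux over 180 s after compound addition flagged agonists; a further 180 s read after EC20 dopamine flagged potentiators.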

Assay [9] shares this target. Put plainly: HTS Assay for Allosteric Agonists of the Human D1 Dopamine Receptor: Primary Screen for Antagonists (AID 488983).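 Also: calcium flux response to an EC80 dopamine challenge measured with no-wash dye; nearly all actives have a fitted effect of over 65% in size.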 Also: potency is read from the fitted curve at half-maximal effect. In outline: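 Calcium flux readout, no-wash dye, inducible HEK293 T-REx D1 line (force-coupled). Compound added after 10 s baseline, 180 s kinetic read; then dopamine at EC80, further 180 s read.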
Assay [10] in a line: Validation screen for small molecules that induce genotoxicity in human embryonic kidney (HEK293T) cells expressing luciferase-tagged ELG1 (AID 493106). Also: 0% is about no effect. In outline: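 qHTS format; 2,000 HEK293T ELG1-luc cells/well; 23 nL compound via pin tool; 16 hr, 37 °C/5% CO2; ONE-Glo, 30 min RT; luminescence read.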
Assay [11] deals with ATPase family AAA domain-containing protein 5 (Homo sapiens) (UniProt Q96QE3). Put plainly: Validation screen for small molecules that inhibit ELG1-dependent DNA repair in human embryonic kidney (HEK293T) cells expressing luciferase-tagged ELG1 (AID 493107).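 Also: cells co-treated with the DNA-damaging agent 5-fluorouridine alongside compound; series mostly up to about 46 µM; % is scaled to controls: 0 for no effect and ±100 for the full control effect; inhibitors lower the ELG1-luciferase luminescence signal; nearly all actives have a fitted effect of over 70% in size.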 In outline:
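ELG1-luciferase HEK293T reporter; 5-fluorouridine + compound/DMSO, 16 hr, 37 °C, 5% CO2; ONE-Glo 30 min RT; luminescence read, qHTS format.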

Assay [12] is described as follows: Nrf2 qHTS screen for inhibitors: Validation (AID 493153; active = well fitted inhibition curve with a large enough effect in the main read-out, with a control signal flat, not every such curve was filed as active). The note with it: Potency: luciferase luminescence; viability change: measured here: cytotoxicity max response. In outline:
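Concentration-response test in A549 ARE_Fluc reporter cells (5% FBS OPTI-MEM), compound exposure 18-24 h at 37°C, 5% CO2. Cell viability measured first by CellTiter-Fluor fluorescence; ARE-driven luciferase luminescence then measured as Nrf2 activity.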

Assay [13] in a line: qHTS for Inhibitors of Cell Surface uPA Generation: Validation Assay (AID 493164).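 Also: RAW 264.7 macrophage cells exposed to compound for 18 h; 0% is about no effect.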 In outline:
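Compounds are titrated over seven points (2.45 nM–38.3 uM final) onto pre-plated RAW 264.7 cells and incubated for 18 h. Retained intracellular ATP, measured with ATP-Lite, indicates blocked lethal factor entry.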

Assay [14] has as its target Peptidyl-prolyl cis-trans isomerase NIMA-interacting 1 (Homo sapiens) (UniProt Q13526). The assay is described as follows: qHTS Validation Assay to Find Inhibitors of Pin1 (AID 504536; active = well fitted inhibition curve with a large enough effect in the polarisation, with a control signal flat, not every such curve was filed as active; the % refers to the polarisation;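 also: 0% = full Pin1 enzyme wells and -100% = no-enzyme wells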). In outline:
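Fluorescence polarization competition: compounds (titration) displace HiFluor-488-labeled Pin1-1b peptide from Pin1 (0.3 uM final) in pH 7.5 HEPES buffer with DTT, 10 min at room temperature; %Activity normalized to no-enzyme wells, curves fitted.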

Assay [15] addresses Phosphoglycerate kinase, glycosomal (Trypanosoma brucei brucei) (UniProt P07378). The assay is described as follows: qHTS Validation Assay to Find Inhibitors of Phosphoglycerate Kinase (AID 504547).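 Also: control wells lack PGK and mark full inhibition.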 In outline:
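In TEA buffer (100mM, pH 7.6) containing 5mM MgCl2 and 0.01% Tween-20, the GAPDH-coupled PGK reaction proceeded for 60 minutes at room temperature before a single luminescence reading using Kinase-Glo Plus.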

Assay [16] has as its target phosphoglycerate mutase (Leishmania major) (UniProt Q4Q090). The assay is described as follows: qHTS Validation Assay to Find Inhibitors of Phosphoglycerate Mutase (AID 504548). Also: series mostly up to about 58 µM; % is scaled to controls: 0 for no effect and ±100 for the full control effect. In outline:
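Lm PGAM 1.25nM final; 100 mM TEA pH 7.6, 5 mM MgCl2, 0.01% Tween-20; 45 min RT; Kinase-GloPlus, 10 min; end-point luminescence. Enzyme-free wells as negative controls.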

A short description of assay [17]: qHTS for Inhibitors of ATXN expression: Validation (AID 588378). Also: nearly all actives have a fitted effect of over 75% in size. Also: potency is read from the fitted curve at half-maximal effect. In outline: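 HEK293 cells carrying ATXN2-firefly luciferase reporter, treated with compound 24 h at 37 °C. Viability read first by CellTiter-Fluor (405/525 nm), then reporter expression by Bright-Glo luminescence; controls were a known ATXN2 expression inhibitor and a luciferase inhibitor.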
A short description of assay [18]: qHTS for Inhibitors of ATXN expression: Validation of Cytotoxic Assay (AID 588349). Also: % is scaled to controls: 0 for no effect and ±100 for the full control effect. In outline: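 Cytotoxicity counter-screen: HEK293 cells exposed to compound titrations, 72 hr, 37 degrees C. Read-out is intracellular ATP (CellTiter Glo luminescence) as a viability measure.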

Sequence of Thyrotropin-releasing hormone receptor (Homo sapiens) (P34981 whole entry, looked up): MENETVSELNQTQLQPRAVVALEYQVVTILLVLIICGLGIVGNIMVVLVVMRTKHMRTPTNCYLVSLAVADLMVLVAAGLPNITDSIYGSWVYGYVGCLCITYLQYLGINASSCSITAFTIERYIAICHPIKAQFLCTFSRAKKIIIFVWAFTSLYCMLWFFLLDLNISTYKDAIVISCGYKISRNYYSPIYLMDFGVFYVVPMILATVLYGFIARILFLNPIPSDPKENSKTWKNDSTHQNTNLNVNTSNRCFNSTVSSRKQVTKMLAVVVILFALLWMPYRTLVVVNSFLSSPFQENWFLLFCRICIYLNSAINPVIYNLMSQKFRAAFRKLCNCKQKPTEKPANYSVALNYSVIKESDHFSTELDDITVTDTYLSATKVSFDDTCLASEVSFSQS
Sequence of Thyrotropin receptor (Homo sapiens) (P16473 whole entry, looked up): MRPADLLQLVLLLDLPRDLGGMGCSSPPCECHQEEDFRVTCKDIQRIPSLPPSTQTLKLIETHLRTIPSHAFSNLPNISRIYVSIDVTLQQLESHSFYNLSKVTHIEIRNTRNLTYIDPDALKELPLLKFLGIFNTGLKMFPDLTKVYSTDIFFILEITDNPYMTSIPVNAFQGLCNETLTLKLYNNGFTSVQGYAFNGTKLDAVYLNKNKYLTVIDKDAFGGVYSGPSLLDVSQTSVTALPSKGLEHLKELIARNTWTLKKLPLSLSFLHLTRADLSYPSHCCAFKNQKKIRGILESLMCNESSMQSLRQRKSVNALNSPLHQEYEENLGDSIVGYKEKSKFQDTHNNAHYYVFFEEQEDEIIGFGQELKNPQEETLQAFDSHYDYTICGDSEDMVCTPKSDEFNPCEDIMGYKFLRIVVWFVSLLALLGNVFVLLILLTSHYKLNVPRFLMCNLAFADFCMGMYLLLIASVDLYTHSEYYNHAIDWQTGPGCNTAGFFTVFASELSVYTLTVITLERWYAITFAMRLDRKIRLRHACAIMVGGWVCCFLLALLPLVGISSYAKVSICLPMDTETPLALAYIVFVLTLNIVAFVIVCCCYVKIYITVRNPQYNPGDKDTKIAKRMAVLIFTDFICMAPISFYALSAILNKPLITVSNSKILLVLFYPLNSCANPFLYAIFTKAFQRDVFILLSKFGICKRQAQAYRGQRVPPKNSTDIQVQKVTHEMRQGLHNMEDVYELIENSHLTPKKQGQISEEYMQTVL
Sequence of Galactokinase (Homo sapiens) (P51570 whole entry, looked up): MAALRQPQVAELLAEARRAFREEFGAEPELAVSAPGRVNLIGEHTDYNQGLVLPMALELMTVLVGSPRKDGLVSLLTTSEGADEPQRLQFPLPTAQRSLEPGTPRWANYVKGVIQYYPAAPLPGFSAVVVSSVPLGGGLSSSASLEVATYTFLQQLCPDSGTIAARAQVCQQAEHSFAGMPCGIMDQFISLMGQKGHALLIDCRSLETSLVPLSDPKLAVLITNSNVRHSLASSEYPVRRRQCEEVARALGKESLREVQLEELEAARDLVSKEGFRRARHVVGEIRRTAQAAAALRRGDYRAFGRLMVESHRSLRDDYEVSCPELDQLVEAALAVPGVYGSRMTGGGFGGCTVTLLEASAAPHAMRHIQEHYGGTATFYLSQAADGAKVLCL
Sequence of Peptidyl-prolyl cis-trans isomerase NIMA-interacting 1 (Homo sapiens) (Q13526 whole entry, looked up): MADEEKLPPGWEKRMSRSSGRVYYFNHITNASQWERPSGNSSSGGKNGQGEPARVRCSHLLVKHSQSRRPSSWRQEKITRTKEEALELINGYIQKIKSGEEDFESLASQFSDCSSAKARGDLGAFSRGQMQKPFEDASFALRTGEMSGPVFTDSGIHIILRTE
Sequence of ATP-dependent 6-phosphofructokinase (Trypanosoma brucei brucei) (O15648 whole entry, looked up): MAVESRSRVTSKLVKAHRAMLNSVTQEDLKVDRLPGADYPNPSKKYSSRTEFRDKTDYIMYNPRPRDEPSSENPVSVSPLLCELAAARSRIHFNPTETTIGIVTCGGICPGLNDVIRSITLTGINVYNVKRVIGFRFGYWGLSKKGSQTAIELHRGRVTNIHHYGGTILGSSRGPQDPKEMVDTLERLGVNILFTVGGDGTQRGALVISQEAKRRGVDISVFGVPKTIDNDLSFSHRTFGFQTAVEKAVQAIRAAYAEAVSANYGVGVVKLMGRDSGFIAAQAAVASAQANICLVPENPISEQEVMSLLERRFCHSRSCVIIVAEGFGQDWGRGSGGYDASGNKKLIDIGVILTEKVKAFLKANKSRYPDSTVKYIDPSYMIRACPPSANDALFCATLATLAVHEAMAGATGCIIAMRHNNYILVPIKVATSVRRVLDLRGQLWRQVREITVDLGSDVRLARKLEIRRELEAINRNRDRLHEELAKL
Sequence of ATPase family AAA domain-containing protein 5 (Homo sapiens) (Q96QE3 whole entry, looked up, the tested form may be a part): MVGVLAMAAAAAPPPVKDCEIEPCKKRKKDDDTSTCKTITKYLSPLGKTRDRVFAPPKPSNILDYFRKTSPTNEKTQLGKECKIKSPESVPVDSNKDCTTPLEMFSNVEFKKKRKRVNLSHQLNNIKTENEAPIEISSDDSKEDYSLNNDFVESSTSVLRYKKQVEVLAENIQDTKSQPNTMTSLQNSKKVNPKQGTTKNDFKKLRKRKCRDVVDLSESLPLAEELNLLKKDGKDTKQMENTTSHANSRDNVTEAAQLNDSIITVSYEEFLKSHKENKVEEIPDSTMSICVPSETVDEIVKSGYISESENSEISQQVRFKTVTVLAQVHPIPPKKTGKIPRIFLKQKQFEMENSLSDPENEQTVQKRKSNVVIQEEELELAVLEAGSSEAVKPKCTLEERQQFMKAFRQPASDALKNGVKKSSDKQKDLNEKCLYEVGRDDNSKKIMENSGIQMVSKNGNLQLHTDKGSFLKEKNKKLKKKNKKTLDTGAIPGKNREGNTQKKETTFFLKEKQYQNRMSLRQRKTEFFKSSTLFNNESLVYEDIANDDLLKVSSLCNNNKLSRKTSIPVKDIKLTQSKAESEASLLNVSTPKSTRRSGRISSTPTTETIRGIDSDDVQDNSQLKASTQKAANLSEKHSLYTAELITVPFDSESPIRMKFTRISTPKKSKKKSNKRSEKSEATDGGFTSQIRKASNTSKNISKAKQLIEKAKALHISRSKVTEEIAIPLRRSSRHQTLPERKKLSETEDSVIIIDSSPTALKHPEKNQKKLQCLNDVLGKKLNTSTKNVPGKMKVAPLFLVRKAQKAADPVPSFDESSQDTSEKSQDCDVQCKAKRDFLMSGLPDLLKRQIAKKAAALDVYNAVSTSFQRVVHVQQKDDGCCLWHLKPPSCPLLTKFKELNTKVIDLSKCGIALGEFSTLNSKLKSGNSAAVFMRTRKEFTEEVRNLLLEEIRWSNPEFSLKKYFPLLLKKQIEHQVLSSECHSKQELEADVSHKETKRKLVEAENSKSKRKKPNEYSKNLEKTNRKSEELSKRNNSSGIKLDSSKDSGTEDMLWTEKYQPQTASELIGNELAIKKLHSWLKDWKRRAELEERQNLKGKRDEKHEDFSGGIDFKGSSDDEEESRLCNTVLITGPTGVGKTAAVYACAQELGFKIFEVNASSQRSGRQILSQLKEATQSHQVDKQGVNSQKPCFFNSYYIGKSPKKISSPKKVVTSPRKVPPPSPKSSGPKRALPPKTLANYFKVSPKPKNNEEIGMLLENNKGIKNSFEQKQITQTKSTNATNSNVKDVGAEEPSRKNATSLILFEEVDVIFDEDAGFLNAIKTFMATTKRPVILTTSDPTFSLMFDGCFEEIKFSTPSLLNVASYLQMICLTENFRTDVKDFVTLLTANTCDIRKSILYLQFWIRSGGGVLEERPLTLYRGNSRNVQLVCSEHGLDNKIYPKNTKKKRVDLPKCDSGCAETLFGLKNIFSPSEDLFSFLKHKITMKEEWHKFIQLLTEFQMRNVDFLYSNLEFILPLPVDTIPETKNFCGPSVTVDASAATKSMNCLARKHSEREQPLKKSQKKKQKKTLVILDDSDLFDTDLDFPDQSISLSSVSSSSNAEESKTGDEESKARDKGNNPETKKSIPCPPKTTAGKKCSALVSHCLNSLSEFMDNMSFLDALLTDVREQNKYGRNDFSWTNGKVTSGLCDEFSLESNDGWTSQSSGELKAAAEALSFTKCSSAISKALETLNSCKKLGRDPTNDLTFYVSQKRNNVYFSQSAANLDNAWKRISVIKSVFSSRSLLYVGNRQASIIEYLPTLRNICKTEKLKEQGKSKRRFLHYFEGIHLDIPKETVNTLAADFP
Sequence of Ubiquitin carboxyl-terminal hydrolase 1 (Homo sapiens) (O94782 whole entry, looked up): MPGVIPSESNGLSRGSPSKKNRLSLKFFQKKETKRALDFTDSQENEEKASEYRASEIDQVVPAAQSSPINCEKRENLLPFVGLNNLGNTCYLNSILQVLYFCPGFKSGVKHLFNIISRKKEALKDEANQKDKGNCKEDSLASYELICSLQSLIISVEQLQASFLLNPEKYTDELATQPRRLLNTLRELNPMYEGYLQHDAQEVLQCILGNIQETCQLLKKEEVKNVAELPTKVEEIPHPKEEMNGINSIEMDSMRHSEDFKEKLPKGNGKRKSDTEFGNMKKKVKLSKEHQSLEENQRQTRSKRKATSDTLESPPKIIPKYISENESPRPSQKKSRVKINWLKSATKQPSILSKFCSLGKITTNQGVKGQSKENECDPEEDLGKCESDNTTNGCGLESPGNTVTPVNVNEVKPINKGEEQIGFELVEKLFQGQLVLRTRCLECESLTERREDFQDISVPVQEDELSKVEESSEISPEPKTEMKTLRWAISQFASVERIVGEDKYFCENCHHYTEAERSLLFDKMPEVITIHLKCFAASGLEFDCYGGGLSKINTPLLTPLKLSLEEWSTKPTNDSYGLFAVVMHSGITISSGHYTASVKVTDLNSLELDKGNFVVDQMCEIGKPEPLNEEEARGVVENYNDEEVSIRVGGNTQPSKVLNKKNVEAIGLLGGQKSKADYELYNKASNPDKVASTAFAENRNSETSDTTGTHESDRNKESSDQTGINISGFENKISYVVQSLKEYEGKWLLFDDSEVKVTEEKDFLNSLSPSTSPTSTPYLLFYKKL

With `C[C@H]1O[C@@H](n2cc(F)c(=O)[nH]c2=O)[C@H](O)[C@@H]1O`, the result in [1], in assay [2], in assay [5] and in assay [6] was inactive. Besides, the Potency result in assay [3] and in assay [7] was “inactive” in each case. For the same molecule, the activation in assay [4] is 0.688% (inactive).
`CC(CN1c2ccccc2Sc2ccccc21)N(C)C` (configuration not stated): the molecule was called inactive in assay [2], in assay [11], in assay [13], in assay [5], in [6] and in assay [14]. Further, the result in assay [15] and in [16] was inactive. Moreover, the Potency entry in assay [8], in assay [10], in assay [12] and in assay [7] was “inactive” in each case. Besides, the Potency is 10 µM (active) in assay [9] and 17.8 µM (active) in assay [17]. Moreover, the activation in assay [4] is 3.12% (inactive). Further, the viability change in assay [12] is 5.51%.
`CN(C)CCOC(C)(c1ccccc1)c1ccccn1` (configuration not stated): the outcome in assay [1], in assay [2], in assay [11], in assay [13], in assay [5] and in assay [6] was inactive. Moreover, the molecule was classed as inactive in [14], in assay [15] and in assay [16]. Also, the Potency result in assay [8], in assay [9], in [10], in [12], in assay [7] and in assay [18] was “inactive” in each case. Moreover, the Potency result in assay [17] was “inactive”. Moreover, the viability change in assay [12] is -4.35%.
As for `NC(=O)c1ncn([C@@H]2O[C@H](CO)[C@@H](O)[C@H]2O)n1`, the result in assay [1], in assay [11], in [6] and in assay [14] was inactive. In addition, the Potency entry in [8], in assay [9], in [10], in [7] and in assay [18] was “inactive” in each case. Also, the activation in assay [4] was 0.875% (inactive).
In the case of `CC1=C(CC(=O)O)c2cc(F)ccc2/C1=C\c1ccc(S(C)(=O)=O)cc1`, the outcome in [1], in assay [13], in assay [5], in [6], in assay [14] and in [15] was inactive. In addition, the call in assay [16] was inactive. Also, the Potency result in [8], in assay [9], in assay [10], in [12], in assay [7] and in assay [18] was “inactive” throughout. Further, in assay [17], the Potency result is “inactive”. For the same molecule, the activation in assay [4] was 0% (inactive). Besides, the viability change in assay [12] is -17.2%.
With `OCc1cc(C(O)CNCCCCCCOCCCCc2ccccc2)ccc1O` (configuration not stated), the molecule was called inactive in [2], in [11], in [13], in assay [5], in assay [6] and in [14]. The molecule was called inactive in assay [15] and in assay [16]. Further, the Potency entry in [9], in assay [3], in [10] and in assay [7] was “inactive” each time. Besides, the activation in assay [4] is -0.25% (inactive).
Take `C=Cc1c(C)c2cc3[nH]c(cc4nc(cc5nc(cc1[nH]2)C(C)=C5CCC(=O)O)C(CCC(=O)O)=C4C)c(C)c3C=C`: the result in assay [1], in assay [2], in assay [11], in assay [13], in [5] and in assay [6] was inactive. In addition, the result in assay [15] and in assay [16] was inactive. The Potency entry in assay [8], in assay [9], in assay [3], in [10] and in assay [17] was “inactive” throughout. Further, the activation in assay [4] is 0.125% (inactive). In addition, the Potency result in assay [7] was “inactive and 50.1 µM (active)”.
In the case of `CN(C)CCC=C1c2ccccc2CCc2ccccc21`, the molecule was called inactive in assay [2], in [11], in assay [13], in assay [5], in assay [6] and in [14]. The result in assay [15] and in [16] was inactive. The Potency entry in assay [8], in [10] and in [12] was “inactive” in each case. For the same molecule, the activation in [4] is 1.31% (inactive). Also, in [12], the viability change was 9.1%.
